From publication PMC4336329 (PLoS ONE, 2015)
Out of some 310,000 compounds screened, about 14,000 (4.5%) showed an effect of 50% or more. The effect is printed as a negative number. Many of the other results were omitted from the sample, so strong results are more common in it than they were.

Target: human ether-à-go-go-related gene (hERG) potassium channel (human, UniProt Q12809)
Experiment: primary screen, population patch clamp on CHO cells stably expressing hERG; higher = less effect of the substance
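Further: peak tail current of the secondary pulse compared with the same well before compound.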

human ether-à-go-go-related gene (hERG) potassium channel, sequence (Q12809 whole entry, looked up): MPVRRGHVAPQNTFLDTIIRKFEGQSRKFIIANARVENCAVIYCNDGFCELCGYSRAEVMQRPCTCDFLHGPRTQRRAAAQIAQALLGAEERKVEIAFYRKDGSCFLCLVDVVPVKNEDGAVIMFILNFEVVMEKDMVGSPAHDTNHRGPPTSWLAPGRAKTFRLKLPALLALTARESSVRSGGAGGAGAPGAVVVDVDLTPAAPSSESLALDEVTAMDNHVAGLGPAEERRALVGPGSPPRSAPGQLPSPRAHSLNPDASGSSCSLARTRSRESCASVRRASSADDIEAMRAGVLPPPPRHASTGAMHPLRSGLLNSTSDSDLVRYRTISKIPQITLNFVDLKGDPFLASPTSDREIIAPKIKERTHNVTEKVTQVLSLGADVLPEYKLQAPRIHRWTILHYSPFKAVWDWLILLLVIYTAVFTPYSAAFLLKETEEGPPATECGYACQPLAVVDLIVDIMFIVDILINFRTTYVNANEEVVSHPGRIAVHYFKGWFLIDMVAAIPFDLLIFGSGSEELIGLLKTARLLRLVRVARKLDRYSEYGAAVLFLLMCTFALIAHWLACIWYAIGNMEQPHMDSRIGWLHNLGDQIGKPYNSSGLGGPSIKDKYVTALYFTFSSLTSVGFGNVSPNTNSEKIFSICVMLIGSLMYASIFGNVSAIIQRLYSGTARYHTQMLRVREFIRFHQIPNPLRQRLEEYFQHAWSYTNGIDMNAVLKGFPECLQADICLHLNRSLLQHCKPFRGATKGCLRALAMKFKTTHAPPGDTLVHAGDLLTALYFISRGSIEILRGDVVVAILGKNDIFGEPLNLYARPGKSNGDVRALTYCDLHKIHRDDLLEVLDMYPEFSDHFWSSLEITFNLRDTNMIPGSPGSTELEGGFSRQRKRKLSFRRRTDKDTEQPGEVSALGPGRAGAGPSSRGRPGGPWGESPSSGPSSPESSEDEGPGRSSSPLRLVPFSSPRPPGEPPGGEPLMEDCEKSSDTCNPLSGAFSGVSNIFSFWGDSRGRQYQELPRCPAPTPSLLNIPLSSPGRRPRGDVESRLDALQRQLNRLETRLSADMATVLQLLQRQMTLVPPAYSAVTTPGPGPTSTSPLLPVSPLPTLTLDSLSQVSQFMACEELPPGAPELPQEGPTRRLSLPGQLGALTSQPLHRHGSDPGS

| SMILES | hERG current change (%, negative = inhibition) at 10uM [%] |
| --- | --- |
| COc1cccc(OCC(O)CN2CCN(c3ncccn3)CC2)c1.Cl (stereo not shown) | -11 |
| COc1ccc(NC(=O)CSc2nccn2Cc2ccccc2)cc1 | -4.86 |
| COc1cc(C(=O)OCC(=O)NC(=O)C2CCCCC2)ccc1OC(F)F | 15.8 |
| COc1ccc2[nH]c(=O)c(-c3nnn(-c4ccccc4)n3)cc2c1 | -1.01 |
| Cc1ccc(N(Cc2cc3ccccc3[nH]c2=O)C(=O)c2cccs2)cc1C | 9.8 |
| CCc1cccc(NC(=O)COc2ccccc2)c1 | -8.01 |
| COn1c(-c2ccc(Cl)cc2Cl)nc2ncccc21 | -1.12 |
| Cc1ccc(NC(=O)c2sc(C)nc2C)c(C)c1 | 1.97 |
| CCNS(=O)(=O)c1ccc(CCC(=O)NCc2ccccn2)cc1 | 13.5 |
| CCn1cc(S(=O)(=O)CC(=O)Nc2ccc3c(c2)OCCO3)c2ccccc21 | -13.1 |
| COc1ccc(CCNC(=O)CCCN2C(=O)c3ccccc3C2=O)cc1 | 2.74 |
| CCN1C(=O)C(CC(=O)Nc2ccc(OC)cc2)N(Cc2cccnc2)C1=S (stereo not shown) | -2.39 |
| COc1cccc(OCC(O)CN2CCN(CCN3C(=O)c4cccc5cccc(c45)C3=O)CC2)c1.Cl (stereo not shown) | -59.2 |
| CC(C)CCn1c(SCCN2CCOCC2)nc2c1c(=O)[nH]c(=O)n2C | -17.7 |
| Cc1ccc2[nH]c3c(Cl)ncnc3c2c1 | 5.18 |
| COc1ccc(-c2nc(CS(=O)CC(=O)NCCN3CCCCC3C)c(C)o2)cc1OC (stereo not shown) | 16.8 |
| Br.CCOC(=O)CN1C2=NCCCN2c2ccccc21 | 2.95 |
| Cc1ccc(NC(=O)COc2coc(CN3CCN(Cc4ccccc4)CC3)cc2=O)cc1 | -73.3 |
| CCC(C)(C)NC(=O)C(c1ccc(OC)cc1)N(CCOC)C(=O)CCC(=O)Nc1nccs1 (stereo not shown) | 0.428 |
| CNc1nc(C)nc(-n2nc(C)cc2C)n1 | 15.8 |
| O=C1C2CC=CCC2C(=O)N1c1nc2n(n1)C(c1ccccc1)CC(c1ccccc1)N2 (stereo not shown) | -52.6 |
| Cc1cc(Nc2ccccc2Cl)c2ccccc2n1 | -64.2 |

| SMILES | hERG current change (%, negative = inhibition) at 10uM [%] |
| --- | --- |
| CC(Oc1ccccc1)C(=O)N1CCC2(CC1)Oc1ccc(Cl)cc1C(=O)C21CC(c2ccccc2)=NO1 (stereo not shown) | 7.46 |
| CCOc1cccc(=[NH+]C2CCCCC2)c2c(C)n(C)c(C)c12.[O-][Cl+3]([O-])([O-])[O-] | -70.3 |
| O=C(CN(C(=O)CCC(=O)Nc1ccccn1)c1ccc2c(c1)OCO2)NCc1ccc(F)cc1 | 9.42 |
| COC(=O)c1sc(NC(=O)COc2cccnc2[N+](=O)[O-])c(C(=O)OC)c1C | 3.81 |
| CN(Cc1cccs1)C(=O)c1cccc(S(=O)(=O)N2CCCCCC2)c1 | -59.9 |
| Cc1ccc(N(Cc2ccccc2)C(=O)c2cc(S(=O)(=O)N3CCOCC3)ccc2C)cc1 | -27.4 |
| O=c1cc(N2CCN(Cc3ccccc3)CC2)c(-c2ccccc2)n[nH]1 | -1.87 |
| CCCCNCCOCCSc1ccc(Cl)cc1.O=C(O)C(=O)O | -43.5 |
| COc1cccc(NC(=O)Cn2c(CCC(=O)O)ccc2-c2cccs2)c1 | 12.4 |
| O=[N+]([O-])c1ccc2c(c1)C(N1CCOCC1)/C(=C/COc1ccc(F)cc1)O2 (stereo not shown) | -26 |
| Cc1ccc(N2CCN(c3cc(C)nc4nc(C)nn34)CC2)c(C)c1 | -72.6 |
| O=C(COC(=O)Cc1cn2ccsc2n1)Nc1nc2ccccc2s1 | 8.88 |
| CCN(CC)C(=O)CSc1ncnc2c1cnn2-c1ccccc1 | -14.2 |
| CC(C)NC(=O)C(=O)NCCN1CCN(C(=O)c2ccc(C(C)(C)C)cc2)CC1 | -3.01 |
| O=C(Cc1ncc(C(F)(F)F)cc1Cl)N1CCN(c2ccc(F)cc2)CC1 | -41.3 |
| CC(=C1C(=O)c2ccccc2C1=O)N1CCN(C/C=C/c2ccccc2)CC1 | -55.6 |
| CCc1ccc(/C=N/NC(=O)c2cc(-c3ccccc3OC)nc3ccccc23)s1 | 9.69 |
| CCCCN(C)CCNC(=O)c1ccc(Cn2c(=S)[nH]c3ccc(Br)cc3c2=O)cc1 | -41 |
| O=C(NCc1ccccc1)c1ccc(N2CCC3(CC2)CC(c2ccc(Cl)cc2)=NO3)c([N+](=O)[O-])c1 | 11.6 |
| Cn1ccc(C(=O)Nc2ccc3c(c2)OCCO3)n1 | 21.9 |
| COC(=O)C1=C(c2ccccc2OCc2ccccc2)C[C@@H]2CC[C@H]1N2C(=O)NCc1ccc(C(F)(F)F)cc1 | -4.61 |
| O=C(CSC1=Nc2ccccc2C2=NC(CC(=O)NCc3ccco3)C(=O)N12)NCc1ccco1 (stereo not shown) | 7.61 |

| SMILES | hERG current change (%, negative = inhibition) at 10uM [%] |
| --- | --- |
| CCOc1cc(CNCCc2ccc(S(N)(=O)=O)cc2)ccc1OCc1ccccc1.Cl | -55.9 |
| C/C(=N\OCC(=O)NC12CC3CC(CC(C3)C1)C2)c1cc2ccccc2o1 | 5.38 |
| Cc1cc(C)c2c(-n3cccc3)c(C(=O)NNS(=O)(=O)c3ccc(Cl)cc3)sc2n1 | 0.175 |
| CN(C)S(=O)(=O)c1ccc(Cl)c(NC(=O)CN2C(=O)NC3(CCc4ccccc43)C2=O)c1 (stereo not shown) | -18 |
| COc1ccc(S(=O)(=O)N2CCN(Cc3c[nH]c4ccccc34)CC2)cc1 | -24.9 |
| CCOc1ccc(N2C=Nc3ccc(OCC)cc3C2)cc1 | -63.9 |
| CN1CC(C(=O)c2cccc(C(F)(F)F)c2)C(c2ccc(Cl)cc2)C1 (stereo not shown) | -20 |
| OC(COc1ccc(Br)cc1)CN1CCN(c2ccccc2)CC1 (stereo not shown) | -21.2 |
| CC1CCCCN1C/C=C/c1ccccc1[N+](=O)[O-] (stereo not shown) | -39 |
| COc1ccc(C(=O)NN/C(C)=C/C(=O)c2ccccc2)cc1 | 4.41 |
| O=C(CCC(=O)Nc1ccc(F)cc1)N/N=C/c1ccc(F)cc1 | 13.1 |
| O=C(NCc1ccccc1)c1ccc(C2SCC(=O)N2Cc2ccccc2)cc1 (stereo not shown) | -12.6 |
| CC[C@H](C)[C@H](NC(=O)OCc1ccccc1)C(=O)OCC(=O)N(C)CC(=O)Nc1ccccc1Cl | -64.5 |
| Cc1nc2scc(-c3ccccc3)c2c(=O)n1N | -1.43 |
| CC(C)CCn1c(Sc2nc3ccccc3o2)nc2c1c(=O)[nH]c(=O)n2C | -20.8 |
| Cc1ccc(S(=O)(=O)N2CCN(C(=O)Cc3ccccc3)CC2)cc1C | -2.97 |
| CN(C)C1=NC[C@H](Cc2ccccc2)N1CC1CCCCC1 | -14.6 |
| CC(C)OC(=O)Cn1nnc(-c2ccccc2)n1 | 0.0206 |
| Cc1ccc2cc3c(NS(=O)(=O)c4cccc5nonc45)nn(CC(C)C)c3nc2c1 | 9.9 |
| Clc1ccc(C[n+]2c(-c3ccccc3)cc(-c3ccccc3)cc2-c2ccccc2)cc1.[O-][Cl+3]([O-])([O-])[O-] | -79.5 |
| COc1ccc(CNC(=O)CSc2nc3c(oc4ccccc43)c(=O)n2CC2CCCO2)cc1 (stereo not shown) | -60.6 |
| COC(=O)c1ccc(C2c3c(oc4ccc(F)cc4c3=O)C(=O)N2CCO)cc1 (stereo not shown) | 3.74 |

| SMILES | hERG current change (%, negative = inhibition) at 10uM [%] |
| --- | --- |
| CC1C(=O)C(C)C(c2ccco2)NC1c1ccco1.Cl (stereo not shown) | 13.9 |
| COc1ccc(C(=O)Nc2ccc(Nc3ccccc3)cc2)cc1[N+](=O)[O-] | -37 |
| COc1ccc(O)c(CN2CCC(n3nccc3NC(=O)C3CCCC3)CC2)c1 | -50.8 |
| COc1ccc(NC(=O)CN(C)CC(=O)Nc2cccc(C(C)=O)c2)cc1 | 18.5 |
| O=C(NC(=S)Nc1ccc(-c2ccc(CO)o2)cc1)c1cccs1 | 21 |
| NS(=O)(=O)c1ccc(NC(=O)COC(=O)CCC2CCCCC2)cc1 | -5.65 |
| O=C(CSc1ncccn1)N1CCN(Cc2ccccc2)CC1 | 9.31 |
| COc1cccc(OC)c1CN1CCCC(C(=O)c2ccccc2SC)C1 (stereo not shown) | -72.6 |
| Cc1ccc(C(C)C)c(OCC(O)CNC2CCCC2)c1.Cl (stereo not shown) | -51.9 |
| Cc1ccccc1Cn1c(-c2ccc(=O)[nH]c2)nc2ccccc21 | -11.4 |
| COc1ccc(N2CCN(C(=O)C3CCN(S(=O)(=O)c4ccc(F)cc4)CC3)CC2)cc1 | -48.3 |
| COc1ccccc1N1CCN(C(=O)Nc2ccc([N+](=O)[O-])cc2)CC1 | -52.4 |
| CC[n+]1c(/C=C(\C)SC)sc2ccccc21.COS(=O)(=O)[O-] | 3.25 |
| CC(=O)Nc1cccc(/C(C)=N/NC(=O)c2cc(-c3ccncc3)nc3ccccc23)c1 | -6.95 |
| CCOc1ccc2ncc(S(=O)(=O)c3ccccc3)c(N3CCN(c4ccc(OC)cc4)CC3)c2c1 | -10.9 |
| Cc1ccc(C)c(NC2=NCCCS2)c1 | 1.48 |
| CCOCCn1c(N2CCCC2)nc2c1c(=O)[nH]c(=O)n2C | 15.1 |
| CN1CC(C(=O)c2ccc(F)cc2)C(c2ccc(F)cc2)C1 (stereo not shown) | -30.2 |
| COc1ccc(/C=C(\NC(=O)c2ccc(OC)c(OC)c2)C(=O)N2CCN(C)CC2)cc1 | -19.4 |
